Measurements taken from the supplement of paper PMC6555819.

Key:
Assay in all cases: PBM binding z-score (relative to random genomic background probes); higher = stronger binding; sequences stand for … in GC…GCGATTGACAGCGTAGAATGAAGG
[1] = system: FXR:RXRa (NR concentration 270 nM, RXRa partner concentration 90 nM)
How it was run: (§1)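 Scanned fluorescence from custom Agilent 4×180K protein-binding microarrays was regression-normalized. Binding z-scores use random background probes as reference. Ligand-free nuclear receptor dimers were incubated on the arrays for 1 h and detected with antibodies against each partner (one per run).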

[2] = system: LXRa:RXRa (NR concentration 270 nM, RXRa partner concentration 90 nM)
How it was run: as §1

[3] = system: LXRa homodimer (NR concentration 270 nM)
How it was run: as §1

[4] = system: LXRb:RXRa (NR concentration 270 nM, RXRa partner concentration 90 nM)
How it was run: as §1

[5] = system: LXRb homodimer (NR concentration 270 nM)
How it was run: as §1

[6] = system: PPARa:RXRa (NR concentration 270 nM, RXRa partner concentration 90 nM)
How it was run: as §1

[7] = system: PPARg:RXRa (NR concentration 180 nM, RXRa partner concentration 90 nM)
How it was run: as §1

[8] = system: PPARg:RXRa 270nM:90nM, anti-RXR (NR concentration 270 nM, RXRa partner concentration 90 nM)
How it was run: as §1

[9] = system: PPARg:RXRa 30nM:10nM, anti-RXR (NR concentration 30 nM, RXRa partner concentration 10 nM)
How it was run: as §1

[10] = system: PPARg:RXRa 90nM:30nM, anti-RXR (NR concentration 90 nM, RXRa partner concentration 30 nM)
How it was run: as §1

| Sequence | PBM binding z-score [1] | PBM binding z-score [2] | PBM binding z-score [3] | PBM binding z-score [4] | PBM binding z-score [5] | PBM binding z-score [6] | PBM binding z-score [7] | PBM binding z-score [8] | PBM binding z-score [9] | PBM binding z-score [10] |
| --- | --- | --- | --- | --- | --- | --- | --- | --- | --- | --- |
| ACTTACGGGTCAACGAGGTTTTAGCACGCGTATA | 6.78 | 4.29 | 0.188 | 3.9 | 0.561 | 5.92 | 5.23 | 4.84 | 1.94 | 3.95 |
| ATACCAAGGTGATCATGAGGTCGTTGATACTAAC | 1.75 | 1.61 | 0.874 | 1.38 | -0.0501 | 1.89 | 0.785 | 0.728 | 0.266 | 0.604 |
| CGTCCAAGGTTAATGCTAGGTCAGTGAAAGCATT | 1.98 | 4.46 | 1.76 | 2.28 | -0.518 | 2.21 | 0.161 | 0.685 | -0.233 | 0.133 |
| CGACCTAGGTCAAGGACAGTGAATCTCCGCACGC | 4.5 | 2.95 | -0.0211 | 2.07 | -0.684 | 3.94 | 3.55 | 3.19 | 0.64 | 1.86 |
| CCACGGAGGACAACAGGAGGTCAGAGCTGCCAGA | 1.09 | 2.38 | 2.44 | 1.7 | -0.198 | 2.21 | 0.672 | 0.164 | -0.705 | -0.441 |
| AGTCAAAGTTCATGTAGGTAACGTAAGATATGCT | 6.48 | 5.94 | 4.83 | 3.65 | 1.37 | 4.9 | 6.75 | 6.37 | 3.09 | 5.61 |
| TCTTGTAGATCAAAGGTTGAGAAAGCCGAAGCCT | 0.89 | 0.864 | -0.12 | 0.541 | -0.308 | 3.14 | 5.99 | 6.2 | 5.78 | 6.91 |
| CCTACTGGGCCAAGGTCATTGAACAGTCAAAGCA | 3.08 | 3.2 | 0.814 | 3 | -0.34 | 4.19 | 4.25 | 4.55 | 1.68 | 3.73 |
| CAACCAAGGTGAACAAGGTCGTTGATTACTATTC | 1.58 | 1.48 | 0.275 | 2.09 | -0.212 | 2.67 | 1.33 | 1.41 | 0.118 | 0.789 |
| TCTAGTTGGTCAAAGCTCACACACTCGAAATGCG | 0.576 | 0.551 | 0.233 | 0.661 | 0.421 | 1.58 | 2.21 | 4.31 | 3.89 | 4.23 |
| TATACAGGGTCAAAGGCCACAGTACGAATGTCGA | 7.15 | 6.26 | 2.88 | 5.26 | 2.68 | 6.52 | 9.43 | 8.36 | 7.28 | 8.74 |
| CCTTACGGGTCACTCCAGGTTATAGGATCGGAGT | 4.94 | 7.84 | 1.93 | 5.04 | -0.0329 | 4.39 | 3.38 | 3.76 | 1.12 | 2.6 |
